rTrxR1 inhibitor = blocks rat thioredoxin reductase 1; recombinant rTrxR1, NADPH fluorescence consumption, selenite substrate; hit rate 1% among 390,000; O89049; Potency, µM (doses to about 114 µM), without a hit: top-dose activity change, negative = inhibition, actives largely listed as inhibitors; further: potency means the concentration at half of the fitted maximal effect; nearly all actives have a fitted effect of over 65% in size
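Rat TrxR1 (90 nM in the dispensed reagent) was pre-reduced with 400 uM NADPH for 5 min at room temperature, then incubated with compound for 15 min. After 400 uM selenite was added, NADPH fluorescence (Ex 340/Em 450 nm) was followed for 8 min.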
GALK inhibitor = inhibitors of human galactokinase. AID 1868. Purified GALK, Kinase-Glo residual ATP luminescence. Potency, µM (top dose mostly 57.5 µM), without a hit: at the top dose activity change, negative = inhibition, usual class: inhibitors. P51570. hit rate 0.007% among 270,000; further: potency means the concentration at half of the fitted maximal effect
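Luminescence from leftover ATP (Ultra-Glo luciferase/luciferin) served as read-out after a 1 h room-temperature reaction of 5 nM GALK with 35 uM ATP and 100 uM galactose.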
FBPA coupling cs = counter-screen for Giardia aldolase inhibitors: coupling enzyme system; coupling enzyme system counterscreen, AmpLite Red fluorescence; activity change, negative = inhibition, % at 58.2 µM, hits read low; hit rate 0.67% among 290,000; AID 2472; in the data active means activity change below about -30%
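Coupling enzymes only (glyceraldehyde-3-phosphate) + compound, at 57.5 uM final, 10 min RT; add substrate/coupling/AmpLite Red mix, 20 min RT; fluorescence ex 525/em 598 nm. Actives flag coupling-system interference.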
Gal4-VP16 FLuc = Gal4-VP16 reporter inhibition counter-screen; Drosophila S2 Gal4-VP16 UAS-luciferase, luminescence, 20 h; Potency, µM (series often up to 53.6 µM), for inactives: at the top dose activity, negative = inhibition, usual class: inhibitors; hit rate 3.5% among 310,000; AID 2546;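 further: Gal4-VP16 expression switched on by copper sulfate through the metallothionein promoter; potency means the concentration at half of the fitted maximal effect; nearly all actives have a fitted effect of over 50% in size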
TrxR1 substrate = is turned over as a substrate by rat TrxR1 | purified TrxR1 substrate turnover, NADPH consumption readout | hit rate 0.01% among 390,000 | AID 588456 | Potency, µM (series often up to 114 µM), inactives show at the highest dose activity change, negative = substrate turnover; further: potency means the concentration at half of the fitted maximal effect; nearly all actives have a fitted effect of over 50% in size
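Rat TrxR1, dispensed at 90 nM, was prereduced with 400 uM NADPH (final) for 5 min at ~22 deg C, then incubated with compound 15 min before 400 uM selenite. A first-read NADPH fluorescence drop versus no-compound background flagged substrates.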
RORg inh = ROR gamma (mouse) transcription inhibition. Drosophila S2 Gal4-RORgamma UAS-luciferase reporter, 20 h. hit rate 5.4% among 310,000. P51450. AID 2551. Potency, µM (titrated, usually from 53.6 µM), for the others: at the top dose activity change, negative = inhibition, actives largely listed as inhibitors; further: potency means the concentration at half of the fitted maximal effect; nearly all actives have a fitted effect of over 60% in size
Target sequence (P51450 whole entry, looked up, the tested form may be a part): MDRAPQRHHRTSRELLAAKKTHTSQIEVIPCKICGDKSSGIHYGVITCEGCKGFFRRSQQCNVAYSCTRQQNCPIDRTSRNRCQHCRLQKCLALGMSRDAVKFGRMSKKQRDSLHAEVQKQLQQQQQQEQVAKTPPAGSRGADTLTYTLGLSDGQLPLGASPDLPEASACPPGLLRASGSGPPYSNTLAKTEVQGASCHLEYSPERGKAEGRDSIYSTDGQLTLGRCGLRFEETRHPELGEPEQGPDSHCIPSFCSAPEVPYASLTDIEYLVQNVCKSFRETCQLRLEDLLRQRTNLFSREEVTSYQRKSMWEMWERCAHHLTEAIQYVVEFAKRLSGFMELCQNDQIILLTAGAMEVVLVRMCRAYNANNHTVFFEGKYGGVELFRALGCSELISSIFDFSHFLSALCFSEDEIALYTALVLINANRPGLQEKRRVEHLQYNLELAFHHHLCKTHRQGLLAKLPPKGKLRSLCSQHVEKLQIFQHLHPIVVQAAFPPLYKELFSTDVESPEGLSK
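ROR gamma transcriptional activity was tracked as Gal4-UAS luciferase output in stably transfected Drosophila Schneider cells, with compound added 1 hr before 700 uM copper sulfate induction and a 20 hr ambient-temperature incubation.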
* = called active by the depositor; ? = inconclusive; nt = not tested or not shown; [ ] = dose if it differs, or a comment. An excerpt weighted towards active compounds, which were near 5.9% of everything screened. Unless noted, the call rests on the fitted dose curve; in most records, active means well fitted curve in the direction sought with a large enough effect; inconclusive means small, poorly fitted or top-dose-only effect, or another doubt; inactive means no such curve, though single readings can be large; an effect the other way counts as inactive or inconclusive. On the % scale 0 is the no-effect control and ±100 the full control effect.

SMILES	rTrxR1 inhibitor	GALK inhibitor	FBPA coupling cs	Gal4-VP16 FLuc	TrxR1 substrate	RORg inh
COc1ccc(CNc2cc(C)ccn2)c(O)c1	-16.9%	-1.0%	2.9	18.1%	2.6%	22.5%
CC1CCc2cc(F)ccc2N1S(=O)(=O)c1ccc(F)cc1 (stereo not given)	-3.6%	-2.1%	-2.4	0.6%	-8.2%	10µM*
c1ccc(OCCSc2nnc3sc4ccccc4n23)cc1	17.8%	2.9%	-39.3*	11.2µM*	-4.5%	11.2µM*
Cn1cnc([N+](=O)[O-])c1S(=O)(=O)c1cccc(Cl)c1	?	-1.5%	-1.6	5.01µM*	-4.3%	2.82µM*
CCOC(=O)c1cnn(-c2cc(C)c3ccccc3n2)c1N	-3.3%	-1.8%	-0.9	?	-4.0%	0.112µM*
Cc1cccc(OCc2nc(-c3ccccn3)n[nH]2)c1	22.4%[57.1 µM]	5.9%	-1.1	2.82µM*	-5.1%	1.58µM*
CC(/C=N\NC(=O)c1cc(C)oc1C)=C\c1ccccc1	9.0%	-3.2%	-1.2	?	-2.6%	6.31µM*
CCc1ccc(CNC(=O)CC2C(=O)NCCN2Cc2ccccc2F)nc1 (stereo not given)	?	-2.1%	-1.4	?	-3.8%	10µM*
O=c1c2cc(Br)ccc2nc(-c2ccccc2)n1O	3.4%[57.1 µM]	-5.8%	-2.2	?	-14.1%	?
CN1CCc2c(sc(N)c2C(N)=O)C1	?	-1.3%	-33.1*	1.1%	62.8%	35.8%
CCN1CCN(c2ccc(S(=O)(=O)N3CCCCC3)cc2NC(=O)Cc2ccc(OC)cc2)CC1	-15.0%[57.1 µM]	4.2%	nt	-5.0%	-4.5%[57.1 µM]	2.4%
CCCn1c(=O)c2sccc2n2c(CCCC(=O)NC3CCN(Cc4ccccc4)CC3)nnc12	0.8%	0.5%	nt	3.4%	2.3%	-14.1%
CCOC(=O)c1c(C)[nH]c(=S)c(C#N)c1-c1ccc(Cl)cc1	-32.3%	0.2%	9.7	?	-3.4%	11.2µM*
Cn1c(-c2sc3cc(C(F)(F)F)cnc3c2-c2ccccn2)n[nH]c1=S	-11.1%[57.1 µM]	4.4%	1.8	3.3%	-6.0%[57.1 µM]	?
CCOc1cc(S(=O)(=O)Nc2ccncc2)ccc1F	0.0%	1.0%	3.5	nt	-6.2%	nt
NS(=O)(=O)c1ccc(NC(=S)NCc2cccs2)cc1	-2.8%[57.1 µM]	-2.6%	1.0	6.3%	5.3%	3.2%
Cc1ccc2cc(CN(C(=O)c3ccco3)c3ccccc3C)c(=O)[nH]c2c1	?	5.4%	2.7	-0.3%	16.2%[57.1 µM]	13.1%[10 µM]
COc1ccc(C(=O)NC(=S)NNC(=O)COc2ccccc2)cc1	-17.4%[57.1 µM]	1.7%	4.4	?	-0.2%[57.1 µM]	7.08µM*
COc1cc2ccccc2cc1C(=O)N(CCN(C)C)c1nc2c(F)cc(F)cc2s1	28.2%	3.6%	-5.8	-17.0%	1.1%	17.7%
CCOc1ccc(NC(=O)NN2C(C)CCCC2C)cc1 (stereo not given)	-10.6%	nt	1.4	-0.1%	-7.0%	8.8%
O=C(c1ccc(COc2ccccc2[N+](=O)[O-])o1)N1CCCCCC1	-6.3%[57.1 µM]	-1.9%	0.3	17.1%	-8.1%	28.8%
CS/C(Nc1cc(Cl)ccc1Cl)=C(/C#N)C(=O)c1ccco1	?	-4.8%	2.6	14.1µM*	-6.9%[57.1 µM]	10µM*
CCn1c(CSc2nccn2C)nc2cc(C(=O)O)ccc21	9.8%	2.4%	-36.4*	-11.2%	9.1%	-2.9%[10 µM]
CCCOC(=O)c1ccc(-c2ccc(C=O)o2)cc1	31.6µM*	0.0%	0.6	?	73.7%	?
COc1cc(C2CC(=O)Nc3ccccc3S2)cc(OC)c1OC (stereo not given)	12.0%	-1.4%	4.4	-1.7%	-0.3%	1.0%
Cc1ccc(C(=O)CSc2nc(C)cc(=O)[nH]2)cc1	2.6%	-3.6%	nt	9.3%	0.4%	11.4%
CN(Cc1ccccc1F)C(=O)C1CCCN(C(=O)c2ccc(Cl)cc2)C1 (stereo not given)	-1.5%	nt	nt	nt	-7.2%	nt
Cc1cc(C)nc(OC(=O)c2ccc(Cl)cc2Cl)n1	nt	-1.9%	0.6	-15.3%	nt	23.6%
CC1CC(C)(C)NC(=S)N1CCC(=O)NCCc1ccc(Cl)cc1 (stereo not given)	22.8%[57.1 µM]	0.9%	1.4	7.94µM*	13.9%[57.1 µM]	1.58µM*

Screening data deposited in PubChem by National Center for Advancing Translational Sciences (NCATS).
